Data on 40 sequences can be found in the OligoGym collection.
Also: reference of the scale not given here.

In one assay the target is GNAQ. Description: pooled miR-30 sensor sort-seq; sequence = guide strand. The settings on record: shRNA.
As to TCGTCTATCATAGCATTCCTGG, the sensor-assay potency score (higher = more potent) was -1.02.

For the sequence TCTAAGCACATCTTGTTGCGTA, the sensor-assay potency score (higher = more potent) turned out to be 0.35.

Sequence TCGAACTCTAAGCACATCTTGT returned a sensor-assay potency score (higher = more potent) of -0.759.

TTGTGCATGAGCCTTATTGTGC returned a sensor-assay potency score (higher = more potent) of -1.26.

TATCTTCATCAGAGTATCCTGA showed a sensor-assay potency score (higher = more potent) of -0.164.

As to TTGAGTGTGTCCATGGCTCTGA, the sensor-assay potency score (higher = more potent) was 0.188.

Sequence TACTCTTGCCACTCTCTCCTGT returned a sensor-assay potency score (higher = more potent) of 0.305.

Another assay deals with GNAT1. The assay is described as above. The settings on record: shRNA.
Take TGCACCTTGATGTAGTTGCCGG: the sensor-assay potency score (higher = more potent) is -1.2.

As for TTCGTCGTCCTCCACTAGCACC, the sensor-assay potency score (higher = more potent) is -1.74.

Regarding TTTGACGTTCTGCGTGTCGGTG, the sensor-assay potency score (higher = more potent) is -0.514.

For TAGATCTCCTTCACGTCGCGCC, the sensor-assay potency score (higher = more potent) was -0.148.

For the sequence TCCTTGATGATGATGTCGGTGA, the sensor-assay potency score (higher = more potent) was -1.08.

TAGCGGTGGTTGCAGATGCTGT: the sensor-assay potency score (higher = more potent) is -1.65.

TTGACGTTCTGCGTGTCGGTGG came in with a sensor-assay potency score (higher = more potent) of 0.245.

With TTCTTTTCCAGCTCCCTGGAGT, the sensor-assay potency score (higher = more potent) was -0.257.

Consider TTGAGTGTGGTCATGGCGCGTA, for which the sensor-assay potency score (higher = more potent) was -0.473.

TAATCTTCATCTGCTTGACGAT yielded a sensor-assay potency score (higher = more potent) of -0.376.

Take TTGGGTCCATCGTAGTCCGGGA: the sensor-assay potency score (higher = more potent) is -0.616.

Take TAGTCCGGGAAACAGATGCTGA: the sensor-assay potency score (higher = more potent) is -1.24.

A further assay has as its target GNLY. The assay is described as above. The settings on record: shRNA.
The sequence ACTATCGTCAGACAGGTCCTGT showed a sensor-assay potency score (higher = more potent) of -0.334.

Sequence TTGCCAGGTCGTAGTACTCAGG yielded a sensor-assay potency score (higher = more potent) of -1.35.

As for TTTTGGACTATCGTCAGACAGG, the sensor-assay potency score (higher = more potent) was -1.31.

In turn, ATTGGAAACACTTCTCTGGGTG yielded a sensor-assay potency score (higher = more potent) of 0.184.

With TATACACAACCTGAGGTCCTCA, the sensor-assay potency score (higher = more potent) is -0.844.

TTGGAAACACTTCTCTGGGTGG returned a sensor-assay potency score (higher = more potent) of -0.134.

In turn, TTGGACTATCGTCAGACAGGTC displayed a sensor-assay potency score (higher = more potent) of -0.895.

For the sequence TTCAGTTTTTGGACTATCGTCA, the sensor-assay potency score (higher = more potent) is 0.462.

On to TTTTGGTCAACAGGTCACCCTG, for which the sensor-assay potency score (higher = more potent) is -1.53.

As to TTGGTCAACAGGTCACCCTGGG, the sensor-assay potency score (higher = more potent) is -0.135.

The sequence TTTCTCCTCATCACGCAGGTGG showed a sensor-assay potency score (higher = more potent) of -0.588.

TTTGGTCAACAGGTCACCCTGG: the sensor-assay potency score (higher = more potent) came to 0.282.

Another assay addresses GOLGA1. The description is as above. The settings on record: shRNA.
TATTTTACTTAGTTCCTGCTGC: the sensor-assay potency score (higher = more potent) is 0.934.

Sequence TTGAGTTTCAGCAGTGACCTTT showed a sensor-assay potency score (higher = more potent) of 0.403.

As to TGATCTTACTTTCTGCACCTGT, the sensor-assay potency score (higher = more potent) is -0.0709.

The sequence TATGGTCTTATTTTTCTCCAGA came in with a sensor-assay potency score (higher = more potent) of -0.384.

TTTATCTTCTGCAAGTTTCGGA came in with a sensor-assay potency score (higher = more potent) of 0.43.

On to TATCACATGATCTCTCTGCTCT, for which the sensor-assay potency score (higher = more potent) is 0.568.

TTAAGTCTGATGACATCTGATT: the sensor-assay potency score (higher = more potent) was -1.11.

Take TTTACTTAGTTCCTGCTGCTGG: the sensor-assay potency score (higher = more potent) amounted to 0.484.

Turning to TTCGAAGAGCTCATTATCGGGT, the sensor-assay potency score (higher = more potent) was 0.0609.
